In all, about 16,000 compounds went through this assay and about 5,800 (36%) were called active. Another 23% or so got no clear call; they are omitted. The list shows a part of the results. A number with no mark means an inactive call. The call rests on the fitted dose curve; in most records, active means well fitted curve in the direction sought with a large enough effect; inconclusive means small, poorly fitted or top-dose-only effect, or effect the other way; inactive means no such curve, though single readings can be large or run the other way.
Biological target: Cytochrome P450 2C19 (Homo sapiens) (UniProt P33261)
Sequence (P33261 whole entry, looked up): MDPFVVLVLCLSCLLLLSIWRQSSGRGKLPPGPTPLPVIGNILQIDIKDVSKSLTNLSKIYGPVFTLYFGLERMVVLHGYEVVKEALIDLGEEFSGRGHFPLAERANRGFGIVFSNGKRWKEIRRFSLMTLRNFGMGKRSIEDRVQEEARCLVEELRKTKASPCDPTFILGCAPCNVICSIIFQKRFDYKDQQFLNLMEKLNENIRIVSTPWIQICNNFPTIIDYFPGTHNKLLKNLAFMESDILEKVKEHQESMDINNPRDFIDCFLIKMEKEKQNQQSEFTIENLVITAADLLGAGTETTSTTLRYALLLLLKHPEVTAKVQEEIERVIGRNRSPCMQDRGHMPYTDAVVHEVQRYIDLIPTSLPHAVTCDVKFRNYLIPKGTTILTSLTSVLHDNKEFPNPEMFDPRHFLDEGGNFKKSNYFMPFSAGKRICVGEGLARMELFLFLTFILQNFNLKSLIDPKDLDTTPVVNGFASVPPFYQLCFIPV
Assay: Cytochrome panel assay with activity outcomes
Conditions: recombinant CYP, pro-luciferin dealkylation, luminescence, p450-cyp2c19; series mostly up to 57.1 µM
On the % scale 0 is the no-effect control and ±100 the full control effect.

| SMILES | activity, negative = inhibition | AC50 |
| --- | --- | --- |
| NC(=S)Nc1cccc2cccnc12 | – | inactive |
| Cc1ccc(N=Nc2c(N)[nH]n3c(=O)c4c(nc23)CCCC4)cc1 | – | 25.1 µM (active) |
| Oc1cc(O)c2c(c1)O[C@H](c1ccc(O)c(O)c1)[C@H](O)C2 | – | inactive |
| Cc1cc(C)c2[nH]c(=O)c(CN(Cc3ccco3)C(=O)c3cccs3)cc2c1 | – | 1.78 µM (active) |
| Cc1ccc(NC(=O)NCCCc2ccccc2)cc1 | – | 2.51 µM (active) |
| COc1ccc(NC(=O)N2CC[C@@]3(CCCN(C(=O)c4cc(C(F)(F)F)cc(C(F)(F)F)c4)C3)C2)cc1 | – | inactive |
| CC[C@H]1C2=C3C(CC[C@H]4C(OCc5ccc(F)cc5C(F)(F)F)OC[C@](C)([C@@H]34)N(C(=O)OC(C)(C)C)C2)C(COC)C1COC (some centres not stated) | – | inactive |
| CCCc1c(O)c2ccccc2n(-c2ccccc2)c1=O | – | 11.2 µM (active) |
| COc1cc(/C=C/C(=O)O)cc(S(=O)(=O)NCCCO)c1OC | – | inactive |
| COc1cc2ccccc2cc1C(=O)Nc1ccc(S(=O)(=O)Nc2cc(C)on2)cc1 | – | inactive |
| CCNc1ncc2nc(CCc3ccccc3)c(=O)n(Cc3cccc(OC)c3)c2n1 | – | 6.31 µM (active) |
| Clc1ccc(-c2csc(N3CCC(c4ccccc4)C3)n2)cc1 (configuration not stated) | – | 10 µM (active) |
| O=C1C2=C(NC(=S)NC2c2ccc(Cl)cc2)NC(c2ccc(Cl)cc2)N1c1ccc(Cl)cc1 (configuration not stated) | – | 2.24 µM (active) |
| Cc1ccc(-c2c3c(nc4sc(C(N)=O)c(N)c24)CCC3)cc1 | – | 14.1 µM (active) |
| Cn1c(=O)c(-c2ccc(F)cc2)nc2cnc(Oc3ccccc3)nc21 | – | inactive |
| FC(F)(F)c1cccc(NC(=S)Nc2ccc(Cl)cc2Cl)c1 | – | 0.282 µM (active) |
| O=C(O)c1ccc(C(=O)O)c(C(=O)O)c1.[NH-][C@@H]1CCCC[C@@H]1[NH-].[Pt] | -17.9% [at 11.4 µM] | – |
| COc1ccc2c(=O)c(-c3ccccc3C)c(C)oc2c1 | – | 20 µM (active) |
| CS(=O)(=O)N1CCC[C@@]2(CCN(C(=O)Nc3ccccc3)C2)C1 | – | inactive |
| CN(Cc1ccco1)c1cc(-c2ccccc2Cl)ncn1 | – | 7.94 µM (active) |
| CSc1nc(N)nc(-c2cccs2)c1C#N | – | 7.94 µM (active) |

| SMILES | activity, negative = inhibition | AC50 |
| --- | --- | --- |
| CCOc1ccc(-n2c(SCC(=O)Nc3ccc(OC)cc3)nc3c(c2=O)SCC3)cc1 | – | 7.08 µM (active) |
| COC(=O)c1[nH]c2cc(OC)ccc2c1NC(=O)c1nonc1C | – | inactive |
| CC1(C)Oc2ccc(NC(=O)c3ccco3)cc2O1 | – | 14.1 µM (active) |
| Cc1ccc(NS(=O)(=O)c2ccc(OCC(=O)Nc3cccc([N+](=O)[O-])c3)c(C)c2)cc1 | – | 2 µM (active) |
| COc1ccc2[nH]cc(CCNc3ccnc(-c4ccccc4C)n3)c2c1 | – | 2.51 µM (active) |
| OC(CCCN1CCCCC1)(c1ccccc1)c1ccccc1 | – | inactive |
| Cc1nc2ncnn2c(C)c1CCC(=O)NCCC1=CCCCC1 | – | inactive |
| CN(CC[C@@H](Oc1ccc(-c2ccccc2)cc1)c1ccc(F)cc1)CC(=O)O | – | 6.31 µM (active) |
| CCc1cc2c(nc1CC)CCN(CC/C(C)=N/OCC[C@@H]1C=C[C@H](OC(C)=O)[C@H](COC(C)=O)O1)C2 | 7.29% [at 11.4 µM] | – |
| c1cc(NNc2cccc(-c3nn[nH]n3)c2)cc(-c2nn[nH]n2)c1 | 14.6% [at 11.4 µM] | – |
| COc1ccc(C)cc1NC(=O)c1cc2cc3ccc(C)cc3nc2o1 | – | inactive |
| CC1(C)C(=O)N(CCN2CCC(C(=O)c3ccc(F)cc3)CC2)c2ccccc21 | – | inactive |
| COC(=O)Nc1nc2ccc(Sc3ccccc3)cc2[nH]1 | – | inactive |
| COCCN1C(=O)c2ccccc2C(C(=O)Nc2ccc3c(c2)OCCO3)C1c1ccc(F)cc1 (configuration not stated) | – | 28.2 µM (active) |
| Cc1ccc(S(=O)(=O)N2CCN(Cc3ccccc3C(F)(F)F)CC2)cc1 | – | 2.24 µM (active) |
| O=C(NCCCc1ccccc1)c1cccs1 | – | 2.51 µM (active) |
| CC(C)C(=O)Nc1ccc(C(=O)NNC(=O)CCCOc2ccc(Cl)cc2Cl)cc1 | – | 4.47 µM (active) |
| C=CCNC(=S)N/N=C/c1ccc(OCc2ccccc2)cc1 | – | inactive |
| O=C1c2ccccc2-c2ccc(NC(=O)[C@H]3CCCC[C@@H]3C(=O)O)cc21 | -17.3% [at 11.4 µM] | – |
| Cc1ccc(-c2noc(CN3CCN(C(c4ccccc4)c4ccccc4)CC3)n2)cc1 | – | 17.8 µM (active) |
| COc1cc(NC(=O)c2cc3ccccc3o2)c(OC)cc1Br | – | inactive |

| SMILES | activity, negative = inhibition | AC50 |
| --- | --- | --- |
| CCNc1ncc2nc(-c3ccc(OC)cc3)c(=O)n(Cc3ccc(F)cc3)c2n1 | – | inactive |
| Cc1ccc2nc(NC(=O)COC(=O)c3ccc(Br)o3)sc2c1 | – | 8.91 µM (active) |
| CN(C(=O)CC(NC(=O)c1ccccc1)(c1ccccc1)c1ccccc1)c1ccccc1 | – | 11.2 µM (active) |
| CCn1c(=O)c2[nH]c(-c3ccccc3)nc2n(CC)c1=O | – | inactive |
| CN[C@]1(C)[C@H]2CC[C@@H](C2)C1(C)C | – | inactive |
| CN(C)C(=O)c1ccc(-c2ccc3ncnc(N4CCC(C(=O)O)CC4)c3c2)cc1 | – | inactive |
| O=c1c(O)c(-c2ccc(O)c(O)c2)oc2cc(O)cc(O)c12 | 0.603% [at 25.6 µM] | – |
| O=C(N/N=C/c1ccc2c(c1)OCO2)/C(=C/c1ccc2c(c1)OCO2)NC(=O)c1ccccc1 | – | 14.1 µM (active) |
| CN[C@H]1[C@@H](O[C@@H]2[C@H](O[C@@H]3[C@@H](O)[C@@H](O)[C@@H](N=C(N)N)[C@@H](O)[C@@H]3N=C(N)N)O[C@H](C)[C@@]2(O)C=O)O[C@@H](CO)[C@@H](O)[C@H]1O | 13.4% [at 25.6 µM] | – |
| COCCNc1ccnc(-c2ccccc2CN(C)C)n1 | – | inactive |
| FC(F)(F)c1ccccc1-c1nc(Nc2ccncc2)c2ccccc2n1 | – | 2 µM (active) |
| CCN(CC)C(=O)CCNS(=O)(=O)c1ccc(C)cc1 | – | 5.01 µM (active) |
| COC(=O)c1nc(NC(=O)c2ccccc2)n[nH]1 | – | inactive |
| Cn1ncc2c(Cl)ncnc21 | -3.14% [at 11.4 µM] | – |
| O=c1cc(-c2ccccc2)oc2cc(O)cc(O)c12 | – | 0.794 µM (active) |
| CC(C)(C)c1[nH]nc2c1C(c1ccc(OC(=O)c3ccco3)cc1)C(C#N)=C(N)O2 (configuration not stated) | – | inactive |
| O=C(O)c1nn(-c2ccccc2)ccc1=O | – | inactive |
| COc1ccccc1CN1CC[C@@]2(CCCN(S(=O)(=O)c3ccccc3)C2)C1 | – | inactive |
| Cc1cc(Cl)nc(NC(=O)CSc2ccc(Cl)cc2)n1 | 34.4% [at 11.4 µM] | – |
| CCCc1cc2c(cc1NC(=O)c1ccccc1C)OCO2 | – | 0.178 µM (active) |
